Molecules are shown by their SMILES. This is part of a sample that, as a whole, favours compounds with a hit. Of some 83,000 tested, about 20% had one in any assay.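 Treatment: one concentration, 48 hours, 96-well format. Scoring: percent growth, with anything below 10 considered active.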 A number with no mark means an inactive call. Active and inactive are the calls of the source.

Common to all, as to assay: NCI-60 one-dose screen, 48 h (100 = growth as untreated, 0 = no growth, -100 = all killed)
Conditions in all cases: 10 µM unless noted

Test [1] concerns K-562 leukemia.
Test [2] has as its system MDA-MB-231 breast.
For test [3], the system named is SF-268 CNS.
The subject of test [4] is SF-295 CNS.
Test [5] relates to SF-539 CNS.
For test [6], the system named is UACC-257 melanoma.
Test [7] concerns M14 melanoma.
Test [8] relates to HCT-15 colon.
The test system of test [9] is HT29 colon.
Test [10] has as its system SNB-75 CNS.
The test system of test [11] is SNB-19 CNS.
Test [12] concerns U251 CNS.
Test [13] has as its system PC-3 prostate.
Test [14] relates to SK-MEL-5 melanoma.
In test [15] the test system is LOX IMVI melanoma.
The subject of test [16] is SK-MEL-28 melanoma.
In test [17] the test system is SK-MEL-2 melanoma.
Test [18] deals with RXF 393 renal.
For test [19], the system named is UACC-62 melanoma.
Test [20] deals with MALME-3M melanoma.

In the case of `COc1cc(C2=NN(C(C)=O)C(c3ccc(OC(C)=O)cc3OC(C)=O)O2)c(OC(C)=O)c2ccccc12` (stereo not drawn), the growth in test [1] is 6.47% (active); in test [2] it was 34.2%; in test [3], 19.7%; in test [4], 22.2%; in [5] it was 7.95% (active); in test [6], -8.85% (active). The growth is 5.99% (active) in [7]; 32.8% in [8]; 29.9% in test [9]; 50.4% in test [10]; 36.7% in [11]; 15.7% in test [12]. In addition, the growth is 42.9% in [13]; 7.09% (active) in [14]; 2.78% (active) in [15]; 23.7% in [16]; 24.9% in [17].
Take `O=C(/C(=C/c1cccc([N+](=O)[O-])c1)c1ccccc1)c1ccccc1`: the growth is 4.03% (active) in test [1]; 51.6% in test [2]; 34.4% in test [3]; 64.2% in test [4]; 81.6% in test [5]; 36.5% in test [6]. The growth in test [7] was 46.4%; in [8], 16.6%; in test [9], 52.7%; in [10], 56.8%; in [11] it was 77%; in [12], 56.3%. Further, the growth was 64% in [13]; 41.5% in test [14]; 10.7% in [15]; 92.8% in test [16]; 28.8% in test [17].
As for `C=C(C)[C@@H]1C/C=C(/C=O)CC[C@@H]2O[C@@]2(C)CC/C=C(\C)CC1`, the growth in test [1] is 136%; in [2], 111%; in [18] it was 104%; in test [3], 112%; in [5], 105%; in test [6], 141%. Also, the growth in [7] was 115%; in test [9], 127%; in test [10], 87.1%; in test [11], 110%; in test [12], 104%; in test [13] it was 63.3%. Further, the growth in test [14] is 101%; in test [19], 92.3%; in test [15] it was 93.3%; in test [16], 118%.
Regarding `CC1(C)OC(=O)C(=Cc2ccccc2Br)C(=O)O1`, the growth was 87.4% in [1]; 109% in test [2]; 104% in test [3]; 99.7% in test [4]; 91.9% in test [5]; 95.3% in test [6]. Besides, the growth in test [7] was 88%; in test [8], 88.6%; in test [9], 103%; in test [10], 81.8%; in test [11] it was 94.3%; in test [12] it was 96.8%. In addition, the growth in test [13] was 92.5%; in test [14], 97.6%; in test [15], 94.1%; in test [16], 115%; in [17], 97.6%.
As to `CCOC(=O)/C(=C/c1ccccc1)C(=O)c1ccccc1`, the growth in [1] is 38.9%; in test [2], 81.4%; in test [3], 62%; in [4] it was 83%; in test [5], 84.4%; in [6], 64.1%. For the same compound, the growth in test [7] was 66.1%; in [9] it was 84.1%; in test [10], 49.6%; in test [11], 85.4%; in test [12], 68.1%; in test [13], 80.6%. In addition, the growth is 66.5% in [14], -26.9% (active) in test [15] and 94.3% in [16].
For `COc1cc2c(C#N)n3c(c2cc1OC)C(=O)C(c1ccccc1)Oc1ccccc1-3` (stereo not drawn), the growth in test [1] was 29.7%; in [2], 64.1%; in [3], 43%; in [4], 28.4%; in test [5], 83.5%; in test [6], 89.3%. For the same compound, the growth is 44.7% in test [7]; 31.5% in test [8]; 50.2% in [9]; 52.5% in test [10]; 41.1% in test [11]; 24.4% in test [12]. Also, the growth in test [13] is 33.4%; in test [14] it was 25.5%; in [15], 22.2%; in test [16], 93.3%; in test [17] it was 64.8%.
With `COc1cc(/C=C/C(=O)Nc2ccc3c(c2)/C(=C\c2cccn2C)C(=O)N3)cc(OC)c1OC`, the growth was 28.4% in [1]; 36.5% in [2]; 69.3% in [3]; 38.3% in [4]; 56.7% in test [5]; 62% in [6]. The growth in test [7] was 49.5%; in test [8], 32.5%; in test [9], 53.9%; in test [10] it was 9.39% (active); in test [11], 65.3%; in [12], 52.4%. For the same compound, the growth in test [13] was 59.9%; in test [14], 18.2%; in [15], 41.4%; in [16], 63.1%; in test [17], 25.1%.
As to `COc1ccc2c(c1)nc(N)c1c3ccccc3cn21`, the growth in [20] was 65.2%; in test [2], 85.5%; in [18], 77.1%; in [3], 81%; in [4] it was 79.5%; in [5] it was 94.3%. The growth is 85.9% in test [6]; 63.1% in test [7]; 56.4% in test [8]; 73.8% in [9]; 67.6% in test [10]; 83.4% in test [11]. Also, the growth is 72.8% in test [12]; 84% in [13]; 50.8% in [14]; 58.7% in test [19]; 74.3% in [15]; 78.8% in test [16]. Besides, the growth in [17] was 83.8%.
Regarding `O=C(Nc1nc(-c2ccccc2)cs1)c1cc(O)c(O)c(O)c1`, the growth in test [1] is 19.6%; in [2], 44%; in test [3], 43.7%; in test [4] it was 58.5%; in test [5], 42%; in test [6] it was 80.9%. In addition, the growth in test [7] was 54.4%; in test [8] it was 27.3%; in test [9] it was 80.8%; in [10], 33.1%; in test [11], 41.5%; in test [12], 32.1%. The growth is 58.8% in test [13]; 44.1% in test [14]; 40.2% in test [15]; 76.8% in test [16]; 56.8% in test [17].
For the compound `CNc1ccc(CSc2ccc(Cl)cc2)cc1`, the growth in test [1] is 82%; in test [2] it was 103%; in test [18], 111%; in test [3], 96.3%; in [5], 98.2%; in test [6] it was 97.4%. In addition, the growth was 103% in test [7]; 94.8% in test [8]; 109% in test [9]; 95.4% in test [10]; 89.5% in test [11]; 97.4% in test [12]. The growth is 72.9% in test [13]; 97.9% in [14]; 83% in [19]; 103% in test [15]; 112% in test [16].
As for `Cc1c(C(N)=O)sc2ncn(CC(=O)Nc3ccc(Cl)cc3)c(=O)c12`, the growth in test [1] was 96.8%; in test [2], 108%; in test [18], 105%; in test [3], 119%; in [5] it was 108%; in test [6], 148%. Further, the growth in [7] was 103%; in test [8], 117%; in [9], 126%; in [10], 101%; in test [11], 103%; in [12] it was 102%. Also, the growth in test [13] is 97%; in test [14], 107%; in [19] it was 99.2%; in test [15] it was 96.8%; in [16], 145%.
In the case of `COc1ccc(-c2csc(NC(=O)c3cc(O)c(O)c(O)c3)n2)cc1`, the growth is 44.8% in test [1]; 56% in [2]; 54.5% in test [3]; 73.4% in test [4]; 62.7% in test [5]; 87.3% in test [6]. In addition, the growth is 63.2% in [7]; 30.4% in test [8]; 92.3% in test [9]; 58.8% in test [10]; 59.9% in test [11]; 45.6% in [12]. In addition, the growth in test [13] is 68.4%; in [14], 51%; in [15] it was 50.6%; in test [16], 89.1%; in test [17], 71.4%.
`C=C(C)[C@H]1CC/C(C)=C/CC[C@]2(C)O[C@H]2CC/C(COC(C)=O)=C\C1=O`: the growth in test [1] is 95.8%; in test [2] it was 98.4%; in test [18] it was 105%; in [3] it was 115%; in test [5], 117%; in test [6], 128%. Further, the growth in [7] is 105%; in [8], 109%; in test [9], 115%; in test [10], 120%; in [11], 108%; in [12] it was 101%. Also, the growth is 94.6% in test [13]; 109% in test [14]; 108% in test [19]; 88.1% in test [15]; 116% in test [16].
For the compound `N#Cc1cccc(/C=C(/C(=O)c2ccccc2)c2ccccc2)c1`, the growth in test [1] was 1.89% (active); in [2], 54.5%; in [3], 51.1%; in [4] it was 63.5%; in [5], 91.9%; in [6], 43.1%. The growth in test [7] is 58.8%; in test [8], 18.9%; in [9] it was 70.1%; in test [11], 83%; in [12], 60.1%; in test [13] it was 66.5%. For the same compound, the growth was 49.3% in test [14], 14.1% in test [15], 100% in [16] and 34.5% in test [17].
Take `COc1ccc2[nH]cc(/C=C3/C(=O)Nc4ccc(F)cc43)c2c1`: the growth in test [1] is 72.1%; in test [2], 87.6%; in test [18], 91.5%; in test [4], 95.6%; in test [5], 99.4%; in test [6], 99.8%. In addition, the growth is 98.2% in test [7]; 75.6% in test [8]; 79.1% in test [9]; 43.2% in test [10]; 88.2% in test [11]; 80.1% in test [12]. Also, the growth in [13] was 76.4%; in test [14], 93.1%; in [19], 73.5%; in test [16] it was 96.2%; in test [17], 91.7%.

These data come from PubChem BioAssay (NCI).
